These results are taken from PubChem BioAssay (EPA / NIEHS).

Activity calls are given as the source filed them. The calls were made as follows: active = hit-call score of the fitted dose curve at least 0.9, where 1 is the maximum; inactive = score below 0.9.

Read-out in assay [1]: Tumor necrosis factor receptor superfamily member 6 (Homo sapiens) (UniProt P25445)
Description: LTEA_HepaRG_FAS: Life Technologies and Expression Analysis (LTEA) Assay for Fas cell surface death receptor (FAS) using HepaRG (AID 2283447). Conditions: mRNA level, 48 h; actives raise or lower the signal. Put shortly: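 Differentiated HepaRG cells in serum-free induction medium were exposed 48 h to 8 half-log concentrations up to 100 uM in 0.5% DMSO, in duplicate. FAS mRNA was measured by qRT-PCR normalised to ACTB, GAPDH and POLR2A; bidirectional fit versus DMSO.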

Read-out in assay [2]: Fatty acid synthase (Homo sapiens) (UniProt P49327)
Description: LTEA_HepaRG_FASN: Life Technologies and Expression Analysis (LTEA) Assay for Fatty Acid Synthase (FASN) using HepaRG (AID 2283448). Conditions: mRNA level, 48 h; actives raise or lower the signal. The gist of the method:
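Differentiated human HepaRG cells were exposed for 48 h in serum-free induction medium to eight half-log concentrations up to 100 uM in 0.5% DMSO, in duplicate. FASN mRNA was quantified by TaqMan qRT-PCR, normalized to ACTB/GAPDH/POLR2A, and fitted bidirectionally against DMSO.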

Read-out in assay [3]: Cyclin D2 (CCND2), CCND2 (gene 894)
Description: LTEA_HepaRG_CCND2: Life Technologies and Expression Analysis (LTEA) Assay for Cyclin D2 (CCND2) using HepaRG (AID 2283449).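 Also: CCND2 transcript measured by TaqMan qRT-PCR and normalised to three housekeeping genes.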 To be noted: mRNA level, 48 h; actives raise or lower the signal. Put shortly: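 Chemicals in 0.5% DMSO, eight half-log concentrations from 100 uM top, were applied in duplicate for 48 h to human HepaRG cells in serum-free induction medium. CCND2 mRNA by TaqMan qRT-PCR, normalised to ACTB/GAPDH/POLR2A; bidirectional fit versus DMSO.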

Read-out in assay [4]: Cyclin Dependent Kinase Inhibitor 1A (CDKN1A), CDKN1A (gene 1026)
Description: LTEA_HepaRG_CDKN1A: Life Technologies and Expression Analysis (LTEA) Assay for Cyclin Dependent Kinase Inhibitor 1A (CDKN1A) using HepaRG (AID 2283450). To be noted: mRNA level, 48 h; actives raise or lower the signal. The gist of the method: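 HepaRG, 48 h dosing, 8-pt half-log series from 100 uM top, 0.5% DMSO vehicle, duplicates. Readout: TaqMan qRT-PCR of CDKN1A transcript, housekeeping-normalized (ACTB, GAPDH, POLR2A). Up/down curve fit relative to DMSO.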

Read-out in assay [5]: Cyclin D1 (CCND1), CCND1 (gene 595)
The assay can be described thus: LTEA_HepaRG_CCND1: Life Technologies and Expression Analysis (LTEA) Assay for Cyclin D1 (CCND1) using HepaRG (AID 2283451). To be noted: mRNA level, 48 h; actives raise or lower the signal. The gist of the method:
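qRT-PCR (Fluidigm 96.96 array) read-out of transcript level, housekeeping-normalized (ACTB/GAPDH/POLR2A). HepaRG cells, 48 h chemical exposure, 8-point half-log series from 100 uM, 0.5% DMSO vehicle; gain or loss relative to DMSO baseline.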

Read-out in assay [6]: catalase (CAT), CAT (gene 847)
The assay can be described thus: LTEA_HepaRG_CAT: Life Technologies and Expression Analysis (LTEA) Assay for catalase (CAT) using HepaRG (AID 2283452). To be noted: mRNA level, 48 h; actives raise or lower the signal. The gist of the method:
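HepaRG cells in serum-free induction medium, 0.5% DMSO vehicle, exposed 48 h in duplicate over 8 half-log concentrations from 100 uM. CAT mRNA measured by qRT-PCR, normalized to ACTB, GAPDH, POLR2A; bidirectional fit versus DMSO.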

Read-out in assay [7]: flavin-containing dimethylaniline monooxygenases 3 (FMO3), FMO3 (gene 2328)
Description: LTEA_HepaRG_FMO3: Life Technologies and Expression Analysis (LTEA) Assay for flavin-containing dimethylaniline monooxygenases 3 (FMO3) using HepaRG (AID 2283453).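 As to AC50: FMO3 transcript by TaqMan qRT-PCR normalized to ACTB GAPDH and POLR2A.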 To be noted: mRNA level, 48 h; actives raise or lower the signal. The gist of the method:
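HepaRG, 48 h exposure, 8-pt half-log series from 100 uM, 0.5% DMSO vehicle, duplicates; FMO3 transcript by Fluidigm TaqMan qRT-PCR, housekeeping-normalized; gain/loss fit vs DMSO.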

Read-out in assay [8]: Cytochrome P450 (CYP1A1), CYP1A1 (gene 1543)
The assay can be described thus: LTEA_HepaRG_CYP1A1: Life Technologies and Expression Analysis (LTEA) Assay for Cytochrome P450 (CYP1A1) using HepaRG (AID 2283454). Conditions: mRNA level, 48 h; actives raise or lower the signal. The gist of the method: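 qRT-PCR read-out: CYP1A1 transcript normalized to three housekeeping genes, fitted bidirectionally against 0.5% DMSO vehicle baseline. Human HepaRG cells, 48 h chemical exposure, 8-point half-log series topping at 100 uM.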

Read-out in assay [9]: CFLAR gene, CFLAR (gene 8837)
Description: LTEA_HepaRG_CFLAR: Life Technologies and Expression Analysis (LTEA) Assay for CFLAR gene using HepaRG (AID 2283455). Conditions: mRNA level, 48 h; actives raise or lower the signal. Put shortly:
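Differentiated HepaRG cells in serum-free induction medium were exposed 48 h in duplicate to eight half-log concentrations up to 100 uM in 0.5% DMSO; mRNA measured by TaqMan qRT-PCR, normalized to ACTB, GAPDH, POLR2A; bidirectional fitting versus DMSO.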

Read-out in assay [10]: Forkhead box O1 (FOXO1), FOXO1 (gene 2308)
Description: LTEA_HepaRG_FOXO1: Life Technologies and Expression Analysis (LTEA) Assay for Forkhead box O1 (FOXO1) using HepaRG (AID 2283456). Conditions: mRNA level, 48 h; actives raise or lower the signal. Put shortly:
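Differentiated HepaRG cells, in serum-free induction medium with 0.5% DMSO, exposed 48 h in duplicate to 8-point half-log series from 100 uM. FOXO1 mRNA measured by TaqMan qRT-PCR, normalized to ACTB, GAPDH, POLR2A; bidirectional fit versus DMSO.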

The nature of assay [11]: CEETOX_H295R_11DCORT: CeeTox H295R High-throughput Steroidogenesis Assay for 11-Deoxycortisol (11DCORT) (AID 2283432). Conditions: actives raise or lower the signal. Put shortly:
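H295R cells prestimulated 48 h with 10 uM forskolin, then exposed 48 h to chemical in 0.1% DMSO. 11-Deoxycortisol in medium quantified by HPLC-MS/MS after MTBE extraction; bidirectional fit versus DMSO. MTT viability read in same wells.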

Assay [12] is described as follows: CEETOX_H295R_OHPREG: CeeTox H295R High-throughput Steroidogenesis Assay for OH-Pregnenolone (OHPREG) (AID 2283434). To be noted: actives raise or lower the signal. Put shortly: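 H295R cells pre-stimulated 48 h with 10 uM forskolin, then exposed 48 h to chemical in 0.1% DMSO. 17alpha-hydroxypregnenolone in medium quantified by MTBE extraction and HPLC-MS/MS; bidirectional fit versus DMSO, viability checked by MTT.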

A short description of assay [13]: CEETOX_H295R_CORTIC: CeeTox H295R High-throughput Steroidogenesis Assay for Corticosterone (CORTIC) (AID 2283437).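 Also: corticosterone secreted into medium quantified by mass spectrometry.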 To be noted: actives raise or lower the signal. The gist of the method:
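H295R adrenal cells prestimulated 48 hours with 10 uM forskolin, then exposed 48 hours to chemical in 0.1% DMSO. Corticosterone in medium measured by HPLC-MS/MS after MTBE extraction; MTT viability in the same wells; bidirectional fit versus DMSO.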

Assay [14] is described as follows: CEETOX_H295R_CORTISOL: CeeTox H295R High-throughput Steroidogenesis Assay for Cortisol (AID 2283438).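 Also: cortisol secreted into medium quantified by LC-MS/MS.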 To be noted: actives raise or lower the signal. The gist of the method: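 H295R human adrenal cells were prestimulated 48 h with 10 uM forskolin, then exposed 48 h to test chemical (0.1% DMSO final). Medium cortisol was quantified by HPLC-MS/MS after MTBE extraction; bidirectional fitting relative to DMSO baseline.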

Assay [15] is described as follows: CEETOX_H295R_DOC: CeeTox H295R High-throughput Steroidogenesis Assay for DOC (AID 2283439). To be noted: actives raise or lower the signal. The gist of the method: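 H295R adrenal cells prestimulated 48 h with 10 uM forskolin, then exposed 48 h to test chemical (0.1% DMSO final). Medium 11-deoxycorticosterone extracted with MTBE, quantified by HPLC-MS/MS; bidirectional fit versus DMSO baseline; MTT viability in same wells.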

The nature of assay [16]: CEETOX_H295R_PROG: CeeTox H295R High-throughput Steroidogenesis Assay for Progesterone (PROG) (AID 2283442).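 As to AC50: human H295R adrenal cells primed with 10 µM forskolin before dosing.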 To be noted: actives raise or lower the signal. Put shortly: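 Progesterone read-out: HPLC-MS/MS on MTBE extracts of conditioned medium after 48 h chemical exposure of forskolin-primed (10 uM, 48 h) H295R cells. Gain or loss of signal was fitted relative to DMSO baseline.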

Assay [17] is described as follows: CEETOX_H295R_ESTRADIOL: CeeTox H295R High-throughput Steroidogenesis Assay for Estradiol (AID 2283440).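 Also: estradiol secreted into medium quantified by LC-MS/MS after dansyl derivatisation.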 To be noted: actives raise or lower the signal. Put shortly: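 H295R, 48 h forskolin (10 uM) prestim → 48 h compound, 0.1% DMSO final. Estradiol in medium: MTBE extraction, dansyl chloride derivatization, LC-MS/MS. Fit bidirectional vs DMSO baseline; MTT viability in same wells.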

A short description of assay [18]: CEETOX_H295R_ESTRONE: CeeTox H295R High-throughput Steroidogenesis Assay for Estrone (AID 2283441).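 Also: estrone secreted into medium measured by LC-MS/MS after dansyl derivatization.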 To be noted: actives raise or lower the signal. The gist of the method: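 H295R cells; 48 h forskolin (10 uM) prestimulation; 48 h compound exposure, 0.1% DMSO final. Medium estrone: MTBE extraction, dansyl derivatization, HPLC-MS/MS. Bidirectional fit vs DMSO.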

Sequence of Fatty acid synthase (Homo sapiens) (P49327 whole entry, looked up): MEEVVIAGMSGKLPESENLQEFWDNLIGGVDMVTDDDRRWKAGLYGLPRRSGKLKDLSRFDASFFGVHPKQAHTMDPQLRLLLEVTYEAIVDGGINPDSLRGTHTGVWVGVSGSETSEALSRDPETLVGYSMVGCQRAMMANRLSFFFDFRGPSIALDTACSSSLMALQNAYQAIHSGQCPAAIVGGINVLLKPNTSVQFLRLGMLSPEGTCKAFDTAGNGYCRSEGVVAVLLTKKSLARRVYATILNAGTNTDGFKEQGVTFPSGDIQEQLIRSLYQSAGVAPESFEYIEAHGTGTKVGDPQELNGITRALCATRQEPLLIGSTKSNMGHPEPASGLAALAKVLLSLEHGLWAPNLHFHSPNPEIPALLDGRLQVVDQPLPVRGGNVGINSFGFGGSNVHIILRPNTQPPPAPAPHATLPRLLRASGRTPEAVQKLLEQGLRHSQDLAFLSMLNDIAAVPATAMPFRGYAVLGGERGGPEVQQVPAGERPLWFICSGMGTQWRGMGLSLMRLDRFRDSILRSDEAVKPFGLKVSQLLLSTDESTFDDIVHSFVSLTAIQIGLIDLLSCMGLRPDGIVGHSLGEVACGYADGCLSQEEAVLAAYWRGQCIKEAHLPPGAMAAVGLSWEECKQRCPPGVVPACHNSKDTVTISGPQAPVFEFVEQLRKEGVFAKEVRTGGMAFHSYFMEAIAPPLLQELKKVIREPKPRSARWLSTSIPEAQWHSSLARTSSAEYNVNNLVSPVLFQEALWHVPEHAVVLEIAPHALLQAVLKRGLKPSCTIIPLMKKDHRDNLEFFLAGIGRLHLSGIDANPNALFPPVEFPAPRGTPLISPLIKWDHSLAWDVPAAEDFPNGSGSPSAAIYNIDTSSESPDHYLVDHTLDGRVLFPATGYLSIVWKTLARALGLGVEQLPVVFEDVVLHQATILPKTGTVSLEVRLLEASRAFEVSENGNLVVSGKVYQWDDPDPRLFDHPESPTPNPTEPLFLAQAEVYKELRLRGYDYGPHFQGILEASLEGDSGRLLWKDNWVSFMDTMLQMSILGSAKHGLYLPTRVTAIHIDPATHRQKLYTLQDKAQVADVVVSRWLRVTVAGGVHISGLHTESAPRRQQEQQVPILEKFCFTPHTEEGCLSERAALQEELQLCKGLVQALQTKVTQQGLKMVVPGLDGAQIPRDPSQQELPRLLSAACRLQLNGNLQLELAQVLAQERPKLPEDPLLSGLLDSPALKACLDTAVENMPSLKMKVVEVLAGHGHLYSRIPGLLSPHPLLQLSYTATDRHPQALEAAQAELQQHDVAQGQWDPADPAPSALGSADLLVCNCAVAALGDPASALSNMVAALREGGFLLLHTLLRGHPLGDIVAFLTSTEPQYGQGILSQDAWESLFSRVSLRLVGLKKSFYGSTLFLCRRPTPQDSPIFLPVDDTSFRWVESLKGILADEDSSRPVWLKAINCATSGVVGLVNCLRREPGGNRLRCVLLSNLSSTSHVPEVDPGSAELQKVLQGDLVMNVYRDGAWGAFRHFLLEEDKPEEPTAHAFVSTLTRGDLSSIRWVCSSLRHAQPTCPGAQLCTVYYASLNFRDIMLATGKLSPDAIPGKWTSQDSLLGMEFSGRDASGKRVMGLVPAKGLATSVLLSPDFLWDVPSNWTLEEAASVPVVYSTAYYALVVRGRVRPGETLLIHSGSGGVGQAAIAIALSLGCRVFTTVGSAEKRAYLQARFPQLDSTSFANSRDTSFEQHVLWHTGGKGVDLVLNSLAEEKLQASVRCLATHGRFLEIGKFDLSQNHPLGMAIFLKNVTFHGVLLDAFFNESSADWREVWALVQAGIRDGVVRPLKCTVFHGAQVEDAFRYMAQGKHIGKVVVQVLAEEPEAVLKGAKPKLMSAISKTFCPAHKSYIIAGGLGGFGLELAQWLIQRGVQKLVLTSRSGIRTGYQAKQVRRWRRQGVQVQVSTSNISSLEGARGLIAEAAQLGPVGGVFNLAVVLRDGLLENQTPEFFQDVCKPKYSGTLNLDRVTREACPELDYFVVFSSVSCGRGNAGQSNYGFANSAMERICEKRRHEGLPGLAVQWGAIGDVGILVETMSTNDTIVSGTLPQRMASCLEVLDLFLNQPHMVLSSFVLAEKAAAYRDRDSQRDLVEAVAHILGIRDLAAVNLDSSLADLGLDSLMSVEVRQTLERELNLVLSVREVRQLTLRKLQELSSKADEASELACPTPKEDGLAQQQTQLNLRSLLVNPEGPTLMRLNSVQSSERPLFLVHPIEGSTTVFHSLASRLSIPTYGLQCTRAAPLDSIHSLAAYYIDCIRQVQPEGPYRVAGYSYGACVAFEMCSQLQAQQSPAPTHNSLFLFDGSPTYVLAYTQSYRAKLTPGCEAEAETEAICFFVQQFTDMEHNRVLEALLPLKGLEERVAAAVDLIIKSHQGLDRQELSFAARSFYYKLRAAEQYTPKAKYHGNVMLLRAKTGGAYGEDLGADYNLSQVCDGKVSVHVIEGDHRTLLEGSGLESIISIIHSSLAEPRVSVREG

In the case of `COCc1nnc(-c2ccc[n+]([O-])c2)n1-c1c(Cl)c(Cl)cc2[nH]c(=O)c(=O)[nH]c12`, the compound was classed as inactive in [1], in assay [2], in assay [3], in [4], in assay [5] and in [6]. Moreover, the result in [7], in [9] and in assay [10] was inactive. For the same compound, in [8], the AC50 (as a rule, the midpoint of the concentration-response curve, whichever way the signal moves) is 50 µM (active).
For the compound `CCCCCCCC/C=C\CCCCCCCC(=O)OC[C@@H](O)[C@H]1OC[C@H](O)[C@H]1O`, the compound was called inactive in assay [1], in assay [2], in assay [3], in [4], in [5] and in assay [6]. For the same compound, the outcome in assay [7], in [8], in assay [9] and in assay [10] was inactive.
As to `C[C@]12C=CC(=O)C=C1CC[C@H]1[C@@H]3C[C@@H](O)[C@](O)(C(=O)CO)[C@@]3(C)C[C@H](O)[C@@]12F`, the outcome in assay [11], in assay [12], in assay [14], in assay [16], in assay [1] and in [2] was inactive. The outcome in assay [3], in assay [4], in assay [5], in [6], in [7] and in [9] was inactive. In assay [10], the result was inactive. Also, the figures for the AC50 in [13], in [15] and in assay [8] were 19.8 µM (active), 11.2 µM (active) and 50 µM (active), respectively.
For `CC(C)c1nnc2ccc(-c3ocnc3-c3cc(F)ccc3F)cn12`, the outcome in assay [11], in assay [12], in [13], in assay [14], in [15] and in assay [17] was inactive. Besides, the outcome in assay [18], in assay [16], in assay [1], in assay [4], in [5] and in [9] was inactive. The compound was called inactive in assay [10]. In addition, the AC50 in assay [2] was 50 µM (active); in assay [6] it was 50 µM (active); in [7] it was 63.6 µM (active); in [8], 29.9 µM (active).
On to `CCCCCCCCCC`, for which the result in assay [1], in [2], in assay [3], in [4], in [5] and in assay [6] was inactive. Further, the outcome in assay [7], in assay [9] and in [10] was inactive. In addition, in assay [8], the AC50 is 50 µM (active).
Take `Cc1ncc([C@@H](CCCCCCc2ccc3c(n2)NCCC3)CC(=O)O)cn1`: the compound was classed as inactive in [12], in assay [18], in assay [1], in assay [2], in [3] and in assay [4]. The compound was called inactive in [5], in [6], in assay [7], in [9] and in assay [10]. Further, the results for the AC50 in assay [16] and in assay [8] were 12.5 µM (active) and 50 µM (active), respectively.
Consider `NC(=O)NN=Cc1ccc([N+](=O)[O-])o1`, for which the compound was called inactive in assay [1], in [4], in [5], in [6], in assay [7] and in assay [9]. The compound was classed as inactive in assay [10]. Further, the AC50 is 50 µM (active) in assay [2], 0.0722 µM (active) in assay [3] and 50 µM (active) in [8].
As to `Cn1c(=O)c2[nH]cnc2n(C)c1=O`, the compound was classed as inactive in [1], in [2], in assay [3], in [4], in [5] and in assay [6]. The compound was called inactive in [7], in [8], in assay [9] and in assay [10].
